Test results published in PubChem BioAssay.
Calls of active or inactive are those of the source. Unless noted, the rule behind the calls is not given here.

How the values were obtained:
[1] = tested on: Wnt5a (protein binding on small-molecule microarray); assay: small molecules binding Wnt5a protein – biophysical, small-molecule microarray, 635/667 nm fluorescence, primary screen (AID 1142); details: 635 nm fluorescence, higher = more signal;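 note: fluorescence read at 667 nm with signal to noise per printed feature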
[2] = ATP-based viability of Huh7 replicon cells – cell-based, CellTiter-Glo luminescence, basal, 48 h, cytotoxicity control for HCV replication inhibitor project, primary screen (AID 1143); details: higher = more signal, called active from +8 up or from −8 down;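 note: Huh7 hepatoma cells carrying a hepatitis C replication reporter with no stimulus; test concentration not given here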
[3] = Pseudomonas biofilm growth suppression – PAO1 strain, BacTiter-Glo luminescence, LB-PBS, primary screen (AID 1144); details: P. aeruginosa PAO1 biofilm, 12 h, higher = more signal
[4] = basal CRE-LacZ reporter activity in PC12 – cell-based, unstimulated, primary screen (AID 1145); details: no forskolin, luminescence, 4.5 h, higher = more signal, called active from +8 up or from −8 down
[5] = forskolin-driven CRE-LacZ activity in PC12 – cell-based, CRE-LacZ reporter, forskolin-stimulated, primary screen (AID 1146); details: luminescence, 4.5 h, higher = more signal, called active from +8 up or from −8 down;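 note: PC12 cells with 6xCRE LacZ reporter stimulated by forskolin 10 µM; beta-galactosidase reporter signal reflecting CREB driven transcription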
[6] = molecular target: Streptavidin (Streptomyces avidinii) (UniProt P22629); assay: compounds binding control protein streptavidin – biophysical, small-molecule microarray, 635/667 nm fluorescence, artefact control for SMM compound annotation, primary screen (AID 1147); details: higher = more signal;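 note: signal reflects streptavidin binding to arrayed compounds as a control protein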
Chain of Streptavidin (Streptomyces avidinii) (P22629 whole entry, looked up): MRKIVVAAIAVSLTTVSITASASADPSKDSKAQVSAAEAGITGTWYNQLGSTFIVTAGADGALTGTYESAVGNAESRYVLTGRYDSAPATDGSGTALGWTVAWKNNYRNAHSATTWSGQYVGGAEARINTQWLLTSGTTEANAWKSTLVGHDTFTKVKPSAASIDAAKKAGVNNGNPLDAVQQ

[7] = probe aInhba binding on compound microarray – biochemical, small-molecule microarray, 635/667 nm fluorescence, primary screen (AID 1148); details: higher = more signal;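 note: score merges 667nm spot fluorescence with signal-to-noise for antibody binding to printed compounds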
Torsin-1A (Homo sapiens) [8] = molecular target: Torsin-1A (Homo sapiens) (UniProt O14656); assay: TOR1A wild-type binding on microarray – cell lysate, small-molecule microarray, lysate, 635/667 nm, primary screen (AID 1149); details: COS7 hTOR1A-WT lysate, 635 nm fluorescence, higher = more signal
Chain of Torsin-1A (Homo sapiens) (O14656 whole entry, looked up): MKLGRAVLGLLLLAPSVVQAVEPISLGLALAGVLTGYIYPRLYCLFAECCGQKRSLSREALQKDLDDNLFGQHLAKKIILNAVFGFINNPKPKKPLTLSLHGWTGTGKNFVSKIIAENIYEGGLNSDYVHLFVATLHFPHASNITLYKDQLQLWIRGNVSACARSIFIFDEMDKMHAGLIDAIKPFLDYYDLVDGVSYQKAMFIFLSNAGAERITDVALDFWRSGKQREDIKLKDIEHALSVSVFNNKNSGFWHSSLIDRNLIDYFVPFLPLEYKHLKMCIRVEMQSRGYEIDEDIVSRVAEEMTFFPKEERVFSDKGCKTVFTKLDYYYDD

Torsin-1A (Homo sapiens) [9] = molecular target: Torsin-1A (Homo sapiens) (UniProt O14656); assay: torsin A mutant lysate binding on microarrays – cell lysate, small-molecule microarray, COS7 lysate, 635/667 nm fluorescence, primary screen (AID 1150); details: COS7 hTOR1A mutant lysate, 635 nm fluorescence, higher = more signal;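 note: score pools 667 nm emission and signal to noise measuring lysate protein binding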
[10] = tested on: Sonic hedgehog protein (Shh); assay: Sonic hedgehog microarray binding compounds – biochemical, small-molecule microarray, 635/667 nm fluorescence, primary screen (AID 1151); details: 635 nm fluorescence, higher = more signal;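 note: Shh protein binding to compounds spotted on small-molecule microarray slides; score combines spot fluorescence intensity with signal-to-noise across triplicate slides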
[11] = optical density shifts of acrAB sulA E. coli – strain DRC41, OD650, 48 h, E. coli filamentation inducer project, primary screen (AID 1152); details: higher = more signal, called active from +8 up or from −8 down;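 note: E. coli MC1000 strain DRC41 lacking acrAB efflux pump and sulA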
[12] = probe aLefty1 binding on compound microarray – biochemical, small-molecule microarray, 635/667 nm fluorescence, primary screen (AID 1153); details: higher = more signal;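 note: score merges spot fluorescence with signal-to-noise ratio from the scanned slide images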
[13] = plasmodial surface anion channel blockers, osmotic lysis – cell-based, P. falciparum Indochina, OD700, 1 h, primary screen (AID 1154); details: P. falciparum Indochina infected RBC osmotic lysis, higher = more signal, called active from +8 up or from −8 down
[14] = plasmodial surface anion channel blockers, osmotic lysis – cell-based, P. falciparum Indochina, OD700, 2 h, primary screen (AID 1155);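 note: lysis reports solute entry through the parasite surface anion channel PSAC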; details: P. falciparum Indochina infected erythrocytes, higher = more signal, called active from +8 up or from −8 down
[15] = changes in parasitized red cell lysis, either direction – P. falciparum Indochina, OD700, 3 h, PSAC antagonist project, primary screen (AID 1156); details: P. falciparum-infected erythrocytes, osmotic lysis, higher = more signal, called active from +8 up or from −8 down
[16] = plasmodial surface anion channel blockers, osmotic lysis – cell-based, P. falciparum Indochina, OD700, 18 h, primary screen (AID 1157); details: P. falciparum Indochina infected erythrocytes, osmotic lysis OD700, 18 h; higher = more signal, called active from +8 up or from −8 down
[17] = S6 kinase pathway phospho-S6 level changes – cell-based, A549, cytoblot, luminescence, serum-stimulated, primary screen (AID 1158); details: 5 h, higher = more signal;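 note: serum-stimulated A549 lung adenocarcinoma cells; signal is phosphorylated S6 detected by cytoblot immunostaining with HRP secondary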
[18] = molecular target: NADPH oxidase 2 (Homo sapiens) (UniProt P04839); assay: compounds shifting NOX2 Amplex Red fluorescence – cell-based, HEK293-NOX2, PMA-stimulated, NOX inhibitor project, primary screen (AID 1159); details: 45 min, higher = more signal, called active from +8 up or from −8 down; note: test concentration not given here
Chain of NADPH oxidase 2 (Homo sapiens) (P04839 whole entry, looked up): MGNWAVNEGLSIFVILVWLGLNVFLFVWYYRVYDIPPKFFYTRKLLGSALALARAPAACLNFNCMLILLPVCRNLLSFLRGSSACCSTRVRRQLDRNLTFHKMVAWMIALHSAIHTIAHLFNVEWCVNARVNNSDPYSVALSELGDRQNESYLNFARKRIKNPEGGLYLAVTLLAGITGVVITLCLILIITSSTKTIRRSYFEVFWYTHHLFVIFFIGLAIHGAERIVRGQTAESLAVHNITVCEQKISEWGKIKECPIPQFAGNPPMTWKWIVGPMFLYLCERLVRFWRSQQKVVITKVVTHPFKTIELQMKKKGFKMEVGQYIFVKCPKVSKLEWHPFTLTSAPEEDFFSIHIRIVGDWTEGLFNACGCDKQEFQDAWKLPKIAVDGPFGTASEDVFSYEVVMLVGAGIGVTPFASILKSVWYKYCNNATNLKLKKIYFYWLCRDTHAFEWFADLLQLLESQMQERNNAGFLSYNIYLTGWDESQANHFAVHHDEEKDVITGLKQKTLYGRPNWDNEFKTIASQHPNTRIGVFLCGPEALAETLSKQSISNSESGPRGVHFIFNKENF

[19] = molecular target: NADPH oxidase 4 (Homo sapiens) (UniProt Q9NPH5); assay: compounds shifting NOX4 Amplex Red fluorescence – cell-based, HEK293-NOX4, tetracycline-induced, NOX inhibitor project, primary screen (AID 1160); details: HEK293-NOX4, Amplex Red H2O2 fluorescence, 45 min; higher = more signal, called active from +8 up or from −8 down
Chain of NADPH oxidase 4 (Homo sapiens) (Q9NPH5 whole entry, looked up): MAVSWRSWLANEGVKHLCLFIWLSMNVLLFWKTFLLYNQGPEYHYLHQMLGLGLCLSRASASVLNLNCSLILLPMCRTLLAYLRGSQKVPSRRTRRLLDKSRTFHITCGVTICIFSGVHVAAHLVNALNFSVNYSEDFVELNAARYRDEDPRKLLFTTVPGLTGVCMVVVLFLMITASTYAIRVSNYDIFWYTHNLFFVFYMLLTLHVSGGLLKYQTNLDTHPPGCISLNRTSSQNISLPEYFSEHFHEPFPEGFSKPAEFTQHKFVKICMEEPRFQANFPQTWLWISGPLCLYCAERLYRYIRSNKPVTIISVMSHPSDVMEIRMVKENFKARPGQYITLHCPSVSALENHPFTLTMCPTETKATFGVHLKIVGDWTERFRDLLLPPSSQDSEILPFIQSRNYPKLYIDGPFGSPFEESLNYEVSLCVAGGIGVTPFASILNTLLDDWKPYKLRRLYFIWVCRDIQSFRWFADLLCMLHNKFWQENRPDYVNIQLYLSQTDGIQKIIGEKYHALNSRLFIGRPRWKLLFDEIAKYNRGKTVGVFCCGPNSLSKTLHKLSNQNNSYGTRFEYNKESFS

[20] = molecular target: NADPH oxidase 5 (Homo sapiens) (UniProt Q96PH1); assay: compounds shifting NOX5 Amplex Red fluorescence – cell-based, HEK293-NOX5, NOX inhibitor project, primary screen (AID 1161); details: HEK293-NOX5, ionomycin, 45 min, higher = more signal
Chain of NADPH oxidase 5 (Homo sapiens) (Q96PH1 whole entry, looked up): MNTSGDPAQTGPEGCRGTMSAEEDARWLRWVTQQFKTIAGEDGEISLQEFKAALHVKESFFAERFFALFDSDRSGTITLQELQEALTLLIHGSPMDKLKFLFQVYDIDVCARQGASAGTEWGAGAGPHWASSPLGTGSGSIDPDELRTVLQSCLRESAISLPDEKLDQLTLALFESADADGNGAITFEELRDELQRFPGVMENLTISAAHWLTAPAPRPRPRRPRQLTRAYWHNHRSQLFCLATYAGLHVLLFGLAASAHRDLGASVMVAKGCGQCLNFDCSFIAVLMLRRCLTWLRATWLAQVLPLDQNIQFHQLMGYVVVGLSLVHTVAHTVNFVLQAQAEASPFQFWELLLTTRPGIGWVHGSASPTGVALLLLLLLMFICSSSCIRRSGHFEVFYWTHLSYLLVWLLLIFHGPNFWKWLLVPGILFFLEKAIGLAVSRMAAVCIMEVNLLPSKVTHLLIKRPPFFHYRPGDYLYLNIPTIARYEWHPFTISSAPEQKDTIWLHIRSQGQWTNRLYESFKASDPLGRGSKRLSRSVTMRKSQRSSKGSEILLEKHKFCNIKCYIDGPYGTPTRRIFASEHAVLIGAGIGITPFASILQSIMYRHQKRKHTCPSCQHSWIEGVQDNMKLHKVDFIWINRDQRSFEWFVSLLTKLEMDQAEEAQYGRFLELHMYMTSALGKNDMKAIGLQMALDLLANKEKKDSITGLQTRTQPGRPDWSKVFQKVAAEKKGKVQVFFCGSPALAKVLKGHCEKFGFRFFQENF

Row | Structure (SMILES) | composite z-score [1] | z-score [2] | z-score [3] | z-score [4] | z-score [5] | composite z-score [6] | composite z-score [7] | composite z-score (Torsin-1A (Homo sapiens) [8]) | composite z-score (Torsin-1A (Homo sapiens) [9]) | composite z-score [10] | z-score [11] | composite z-score [12] | z-score [13] | z-score [14] | z-score [15] | z-score [16] | z-score [17] | z-score [18] | z-score [19] | z-score [20]
1 | COc1ccc(C#Cc2ccc3c(c2)[C@]2(C(=O)N3)[C@H](c3ccc(O)cc3)N3[C@H](c4ccccc4)[C@H](c4ccccc4)OC(=O)[C@H]3[C@@H]2C(=O)O)cc1 | 0.136 | -4.66 (inactive) | -1.04 (inactive) | 0.478 (inactive) | -0.478 (inactive) | 0.942 | 0.11 | 0.0897 | 0.721 | 0.248 | 1.09 (inactive) | 0.948 | -1.12 (inactive) | -1.32 (inactive) | -8.12 (active) | -2.53 (inactive) | 2.76 | 0.397 (inactive) | -2.46 (inactive) | 0.00974
2 | COCCOC(=O)N1C(=O)[C@@]2(c3cc(C#CCCO)ccc31)[C@H](C(=O)Nc1nc3ccccc3s1)[C@H]1C(=O)O[C@H](c3ccccc3)[C@H](c3ccccc3)N1[C@@H]2c1ccccc1OCCO | 0.585 | -1.41 (inactive) | 0.235 (inactive) | -0.0526 (inactive) | 0.595 (inactive) | 0.968 | 0.949 | 0.759 | 1.12 | 0.881 | -0.348 (inactive) | 1.28 | 5.19 (inactive) | 1.86 (inactive) | 0.286 (inactive) | 1.36 (inactive) | -0.331 | 1.89 (inactive) | -0.9 (inactive) | 0.501
3 | CC(C)C(=C=CC[C@H](O)c1ccc(OCCO)cc1)C[C@H](O)c1ccccn1 | 0.149 | -1.8 (inactive) | -0.576 (inactive) | 5.48 (inactive) | -1.06 (inactive) | -0.573 | -0.0986 | 0.743 | 0.995 | 0.823 | 0.839 (inactive) | -0.191 | 11.3 (active) | 2.04 (inactive) | 1.11 (inactive) | 0.945 (inactive) | 0.439 | 1.66 (inactive) | 0.926 (inactive) | -1.03
4 | COc1cc2c(cc1OC)CN(C(=O)[C@@H]1[C@H]3C(=O)O[C@H](c4ccccc4)[C@H](c4ccccc4)N3[C@H](c3ccc(OCCO)cc3)[C@@]13C(=O)Nc1ccc(C#CC4(O)CCCCCC4)cc13)CC2 | 0.754 | -3.13 (inactive) | -1.35 (inactive) | -0.608 (inactive) | 0.419 (inactive) | 1.51 | -0.164 | 0.746 | 1.09 | 1.44 | 3.13 (inactive) | 0.246 | 4.33 (inactive) | 1.05 (inactive) | 0.785 (inactive) | -1.27 (inactive) | 2.48 | 0.737 (inactive) | 0.802 (inactive) | 1.82
5 | Cc1ccc(S[C@]2(C(=O)NCC(F)(F)F)CC(=O)N(C3CCCCC3)[C@@H]2c2ccc(CO)cc2I)cc1 | -0.0208 | -1.76 (inactive) | 1.13 (inactive) | 0.622 (inactive) | 0.343 (inactive) | 0.864 | 0.0074 | -0.357 | 1.19 | 0.834 | 0.439 (inactive) | -0.0879 | 4.35 (inactive) | 1.29 (inactive) | -0.178 (inactive) | 0.524 (inactive) | -0.283 | 1.04 (inactive) | 0.661 (inactive) | 2.07
6 | COC(=O)[C@@]1(Cc2ccccc2)[C@H]2c3cc(C(=O)N(C)C)n(CCc4ccc(O)c(OC)c4)c3C[C@H]2CN1C(=O)c1ccccc1 | 1.01 | 0.394 (inactive) | 0.333 (inactive) | 0.201 (inactive) | 0.334 (inactive) | 0.545 | 1.07 | 0.0405 | 0.212 | -0.0598 | -0.873 (inactive) | 1.11 | 0.318 (inactive) | 0.277 (inactive) | -0.692 (inactive) | 0.667 (inactive) | -0.565 | 0.0564 (inactive) | -0.485 (inactive) | -0.207
7 | C#CCN([C@@H](Cc1ccc(O)cc1)C(=O)OC)[C@@H](/C=C/C1CC1)[C@H](O)Cc1ccccc1 | -0.595 | -5.26 (inactive) | 0.709 (inactive) | 16.1 (active) | 1.17 (inactive) | -0.492 | -0.128 | -0.541 | -0.12 | 0.825 | -1.08 (inactive) | -0.294 | 3.41 (inactive) | 0.761 (inactive) | -0.824 (inactive) | 0.353 (inactive) | -0.839 | 0.544 (inactive) | -0.606 (inactive) | -1.58
8 | CCCC[C@@H]1C[C@H]1[C@@H](NC(=O)Cc1ccccc1)c1ccc(-c2ccccc2)cc1 | -0.111 | -1.31 (inactive) | 1.65 (inactive) | 0.39 (inactive) | 1.19 (inactive) | 0.698 | -0.158 | -0.369 | 0.21 | -0.756 | -0.71 (inactive) | 0.369 | 1.1 (inactive) | 0.283 (inactive) | 0.249 (inactive) | 0.345 (inactive) | 0.871 | -1.35 (inactive) | -0.123 (inactive) | 1.09
